Data from PubChem BioAssay (Tox21).
Inconclusive results are not listed. Where a call stands in place of a potency, no number is given. Unmarked numbers belong to inactive results. Calls of active or inactive are those of the source. Calls follow the shape of the dose curve; as a rule, active = well fitted cell-killing curve with a large enough effect in the repeat runs; inconclusive = weak or mixed curves, or effect the other way; inactive = no such curve, though single readings can be large or run the other way.

Assay: qHTS assay to identify small molecule antagonists of the retinoid-related orphan receptor gamma (ROR-gamma) signaling pathway - cell viability counter screen (AID 1159520); also: nearly all actives have a fitted effect of over 50% in size
Conditions: Tet-on RORgamma CHO cells viability, ATP luminescence, 16 h; series mostly up to 92.4 µM
Description: U.S. Tox21 Program National Center for Advancing Translational Sciences [NCATS] NIH Chemical Genomics Center [NCGC] U.S. Environmental Protection Agency [EPA] National Institutes of Environmental Health Sciences [NIEHS] National Toxicology Program [NTP] U.S. Food and Drug Administration [FDA] Tox21 Assay Overview: Nuclear steroid hormone receptors are involved in many biological processes including inflammatory responses, cell proliferation, and apoptosis. Environmental factors or compounds disrupting these nuclear receptor pathways and gene expression may promote susceptibility to immunotoxicants and autoimmune diseases. One important group of these expression factors are the retinoid-related orphan receptors. To assess compounds that may interfere with the retinoid-related orphan receptor gamma (ROR-gamma) transcription factor, a cell-based luciferase assay was used. The CHO cell-based assay utilizes a TET-inducible ROR expression factor and ROR response element-LUC reporter gene. Reporter gene activity was induced using Doxycycline Hyclate and measured after 16 hr incubation. Tet-on ROR gamma CHO cells were used to screen against the Tox21 10K compound library for cytotoxicity by measuring the viability of the cells based on the quantitation of the ATP.
Tox21 Assay Protocol Summary: Tet-on ROR gamma CHO cells were dispensed at 1,000 cells in 4 uL of culture medium per well into white wall/solid bottom 1536-well plates using a Multidrop Combi (Thermo Scientific, Waltham, MA) dispenser. Following incubation at 37 C and 5% CO2 for 4 hr, 23 nL of compounds dissolved in DMSO, positive controls or DMSO only were transferred by a Pintool station (Kalypsys, San Diego, CA) and after 2 hr incubation at 37 C, one ul of 1 uM (final concentration) of Doxycycline Hyclate was added to all the wells by using a Flying Reagent Dispenser (FRD) (Aurora Discovery, San Diego, CA). After 16 hr incubation at 37 C and 5% CO2, 5 uL of CellTiter-Glo reagent (Promega Corporation, Madison, WI) was added to each assay plate using FRD. After 30 min incubation at room temperature, luminescence was quantified on a ViewLux plate reader (Perkin Elmer, Waltham, MA).

With CC(=O)C(=O)CC(C)C as the molecule, how does the Potency read?
The Potency was “inactive”.

With CN1CCCN(C(c2ccccc2)c2ccc(Cl)cc2)CC1 (stereo not given) as the molecule, how does the Potency read?
Its Potency is “inactive”.

For CC1=CC[C@@H]2C[C@H]1C2(C)C, which activity, negative = cytotoxicity is on record?
The activity, negative = cytotoxicity was 2.52% [at 19 µM].

Which Potency does the source give for CC(C)(O)c1coc(S(=O)(=O)NC(=O)Nc2c3c(cc4c2CCC4)CCC3)c1 here?
Its Potency is “inactive”.

With O=C(O)CCC(=O)OC[C@@H](NC(=O)C(Cl)Cl)[C@H](O)c1ccc([N+](=O)[O-])cc1 as the molecule, how does the Potency read?
The Potency was “inactive”.

Which Potency does the source give for CC(C)c1ccc(C(=O)N=C(N)N)cc1S(C)(=O)=O here?
The Potency was “inactive”.

For CCC(Cl)CC(Cl)C(Cl)C(Cl)C(Cl)C(C)Cl (stereo not given), which activity, negative = cytotoxicity is on record?
Its activity, negative = cytotoxicity is 0.516% [at 19 µM].

For Cc1cn([C@H]2C[C@H](F)[C@@H](CO)O2)c(=O)[nH]c1=O, which Potency is on record?
The Potency was “inactive”.

With CC(C)N=C=NC(C)C as the molecule, how does the Potency read?
The Potency was “inactive”.

With O=c1[nH]c2cc(C(F)(F)F)c(N3CCOCC3)cc2n(CP(=O)(O)O)c1=O as the molecule, how does the Potency read?
Its Potency is “inactive”.

With c1ccc(CCCc2ccncc2)cc1 as the molecule, how does the Potency read?
Its Potency is “inactive”.

For O=C1NC(=O)c2cccc3cccc1c23, which Potency is on record?
Its Potency is “inactive”.

Which Potency does the source give for O=C(O)c1cc(Cl)cc(Cl)c1O here?
Its Potency is “inactive”.

Which Potency does the source give for CSCC[C@H](NC(=O)[C@H](Cc1c[nH]c2ccccc12)NC(=O)CCNC(=O)OC(C)(C)C)C(=O)N[C@@H](CC(=O)O)C(=O)N[C@@H](Cc1ccccc1)C(N)=O here?
The Potency was “inactive”.

For CCC1CCC(CCC(=O)O)C1 (stereo not given), which Potency is on record?
Its Potency is “inactive”.

Which Potency does the source give for O=P(O)(O)Oc1ccccc1 here?
The Potency was “inactive”.

For COC(=O)CC(C(C)=O)C(=O)OC (stereo not given), which Potency is on record?
The Potency was “inactive”.

For CC(C)c1ccc(C#N)cc1, which Potency is on record?
The Potency was “inactive”.

For Cc1cc(CCCOc2c(C)cc(-c3noc(C(F)(F)F)n3)cc2C)on1, which Potency is on record?
Its Potency is “inactive”.

With [Cl][Nd]([Cl])[Cl] as the molecule, how does the Potency read?
Its Potency is “inactive”.

With CCNc1nc(N)nc(Cl)n1 as the molecule, how does the Potency read?
The Potency was “inactive”.

Which Potency does the source give for O=C1c2ccccc2C(=O)c2c(O)ccc(O)c21 here?
Its Potency is “inactive”.

With CC(C)COC(=O)c1ccc(O)cc1 as the molecule, how does the Potency read?
Its Potency is “inactive”.

For CC(=O)OCCC(C)CC(C)(C)C (stereo not given), which Potency is on record?
Its Potency is “inactive”.

Which Potency does the source give for Nc1ccc(S(=O)(=O)NCc2ccccc2)cc1 here?
Its Potency is “inactive”.

For CC(C)OC(=O)c1ccccc1C(=O)OC(C)C, which Potency is on record?
The Potency was “inactive”.

For BrC(Br)C(Br)Br, which Potency is on record?
The Potency was “inactive”.

For Nc1nc(-c2ccc([N+](=O)[O-])cc2)cs1, which Potency is on record?
Its Potency is “inactive”.

Which Potency does the source give for CCOC(=O)C(C)O (stereo not given) here?
Its Potency is “inactive”.

Which Potency does the source give for CCC(C)(C)C(=O)O here?
Its Potency is “inactive”.

With COC(=O)Nc1nc2ccc(C(=O)C3CC3)cc2[nH]1 as the molecule, how does the Potency read?
Its Potency is “inactive”.

With CNc1c2c(nn1C)CCCC2 as the molecule, how does the Potency read?
Its Potency is “inactive”.

With Nc1ccc(F)cc1 as the molecule, how does the Potency read?
Its Potency is “inactive”.

Which Potency does the source give for Cc1ccc(N(CCO)CCO)cc1 here?
Its Potency is “inactive”.

With SCCc1cnccn1 as the molecule, how does the Potency read?
Its Potency is “inactive”.

For CC(C)CC(O)CC(C)C, which Potency is on record?
Its Potency is “inactive”.

With COc1cc(NS(=O)(=O)c2ccc(N)cc2)nc(C)n1 as the molecule, how does the Potency read?
The Potency was “inactive”.

Which Potency does the source give for CC/C=C\C/C=C\C/C=C\CCCCCCCC(=O)OCC here?
Its Potency is “inactive”.

Which Potency does the source give for CCN(CC)C(=O)N1CCN(C)CC1 here?
Its Potency is “inactive”.

With COC(C)(C)OC as the molecule, how does the Potency read?
Its Potency is “inactive”.
